# Source: PubChem BioAssay AID540317 (National Center for Advancing Translational Sciences (NCATS), 2011)
# Screen size: about 390,000 compounds; about 2,200 (0.56%) were called active. Inconclusive results (about 3%) are left out. The call rests on the fitted dose curve; in most records, active means well fitted inhibition curve with a large enough effect; inconclusive means small, poorly fitted or top-dose-only effect; inactive means no such curve, though single readings can be large or run the other way. Only a selection was taken, and actives are over-represented in it overall.
# Target: Chromobox protein homolog 1 (Homo sapiens) (UniProt P83916)
# Sequence (P83916 whole entry, looked up): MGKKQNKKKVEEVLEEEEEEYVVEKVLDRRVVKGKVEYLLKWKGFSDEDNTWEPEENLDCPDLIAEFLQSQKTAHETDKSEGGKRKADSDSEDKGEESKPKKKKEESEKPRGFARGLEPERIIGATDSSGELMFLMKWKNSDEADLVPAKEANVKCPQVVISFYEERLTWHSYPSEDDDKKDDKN
# Assay: HTS for Inhibitors of HP1-beta Chromodomain Interactions with Methylated Histone Tails; further: nearly all actives have a fitted effect of over 70% in size
# Details: AlphaScreen HP1-beta / biotin-H3K9me3 peptide binding; series mostly up to 114 µM; activity change, negative = inhibition: at the top concentration
# Method in brief: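 AlphaScreen: HP1-beta (50 nM) preformed 30 min with biotin-H3(1-18)K9me3 peptide (50 nM) in PBS pH 7.4, 0.01% Tween-20. Compound added for 30 min at RT, then streptavidin donor/nickel chelate acceptor beads (10 ug/mL) for 30 min.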
# Potency means the concentration at half of the fitted maximal effect.
SMILES,"activity change, negative = inhibition",Potency
COc1ccc(N(C)C(=O)C2CCN(S(=O)(=O)c3cc(Br)cc4c3N(C(C)=O)CC4)CC2)cc1,20.3% (inactive),
CC(C)C12CN3CC(C(C)C)(CN(C1)C3c1ccc(OCc3ccccc3)cc1)C2=O (centres undefined),4.34% (inactive),
COc1ccc(N2CCC(N3CCN(C)C(CCO)C3)CC2)cc1 (centres undefined),54.7% (inactive),
Cc1c(-c2nsc(NC(=O)c3cccc(Cl)c3)n2)nnn1-c1ccccc1C(F)(F)F,20.1% (inactive),
C=CCn1c(=S)[nH]c2scc(-c3ccco3)c2c1=O,,35.5 µM (active)
CC1CC(C)CN(c2oc(-c3ccc(OCc4ccc(Cl)cc4)cc3)nc2C#N)C1 (centres undefined),10.1% [at 57 µM] (inactive),
O=S(=O)(c1ccccc1)c1nc(-c2ccc(Cl)cc2Cl)oc1N1CCCCC1,-21.6% [at 57 µM] (inactive),
Cc1cc(Nc2cc(N3CCN(C)CC3)nc(Sc3ccc(NC(=O)C4CC4)cc3)n2)n[nH]1,9.95% (inactive),
O=C(NCC1CC1)C1(C(F)(F)F)C/C(=C\CCO)CCCO1 (centres undefined),-2.38% (inactive),
CC(C)(C)c1ccc(/C=C/C(=O)NC2CCS(=O)(=O)C2)cc1 (centres undefined),25.9% (inactive),
O=c1[nH]c2ccccc2n2c(-c3ccccc3)nnc12,,5.62 µM (active)
Cc1ccc(C(=O)CC2(O)C(=O)N(CCc3ccccc3)c3ccc(Br)cc32)cc1 (centres undefined),7.9% (inactive),
O=C(NCCCO)c1nn(-c2ccc(Cl)cc2)nc1CO,20.1% (inactive),
Nc1ncc(S(=O)(=O)Nc2ccc(OC(F)(F)F)cc2)cn1,25% [at 57 µM] (inactive),
CC(C)(C)C1C/C(=C/c2ccco2)C(=O)/C(=C/c2ccco2)C1 (centres undefined),,39.8 µM (active)
COc1ccc(/C=C2/C(=O)OCc3cc(OC)c(OC)cc32)c(OC)c1,1.57% (inactive),
O=C(c1cccc(Br)c1)N1CCN(Cc2cc(=O)n3nc(-c4ccccc4)sc3n2)CC1,20.1% [at 57 µM] (inactive),
CCc1ccc(OCCCn2c(CCCNC(=O)C3CCCCC3)nc3ccccc32)cc1,27.3% [at 57 µM] (inactive),
COc1ccc(C2Nc3ccc(NC(=O)COC(C)=O)cc3C(=O)N2Cc2ccccc2)cc1COc1ccc(NC(C)=O)cc1 (centres undefined),33.9% (inactive),
CC(=O)Nc1ccc(S(=O)(=O)Nc2ccc(N3CCCCC3)cc2)cc1,,20 µM (active)
CCCN1CCC(=O)N(C(CSc2ccc(C)cc2)Cc2ccccc2)CC1 (centres undefined),16.5% (inactive),
Cc1ccc(C(=O)NCCSc2c(C)[nH]c3ccccc23)cc1C,8.02% (inactive),
CC1(C)C/C(=N/Nc2ccc([N+](=O)[O-])cc2[N+](=O)[O-])C(C)(C)O1,-6.49% (inactive),
CCOc1ccc(NC(=S)NC(=O)/C=C/c2ccc(OC)cc2)c([N+](=O)[O-])c1,-2.89% (inactive),
CCC(=O)Nc1cccc(C(=O)OCc2cc(=O)n3nc(CC)sc3n2)c1,27.5% (inactive),

SMILES,"activity change, negative = inhibition",Potency
Cc1nc2c(c(C)nn2-c2ccccc2)c(C)c1CCC(=O)NCCc1ccc(Cl)cc1,24.9% (inactive),
C=CS(=O)c1sc(Cl)c(N2CCOCC2)c1[N+](=O)[O-] (centres undefined),,44.7 µM (active)
C=CCNC(=O)c1ccc2nc(-c3ccco3)c(-c3ccco3)nc2c1,-1.18% [at 57 µM] (inactive),
CC(=O)Oc1ccc(OC(C)=O)c2c1C1C=CC2CC1,,89.1 µM (active)
CCOCCCNC(=O)c1c(NC(=O)Cc2coc3c(C)c(C)ccc23)sc2c1CCC2,18% (inactive),
COc1cccc(N2CC(NC(=O)/C=C\c3ccccc3)CC2=O)c1 (centres undefined),5.02% (inactive),
CCN(CC)c1cc(NC2CCCCC2)c2c3c(onc13)-c1ccccc1C2=O,,7.94 µM (active)
COC(=O)C1=C(C)N(c2ccc(C)cc2)/C(=C/c2ccc(O)cc2)C1=O,24.6% (inactive),
N#Cc1cc2[nH]c(=O)c(=O)[nH]c2cc1[N+](=O)[O-],2.3% (inactive),
CC(=O)N(C1=C(Cl)C(=O)c2ccccc2C1=O)c1ccc(C(=O)O)cc1,,7.94 µM (active)
CCOc1ccc(CC(=O)NCCc2csc3nc(-c4ccccc4F)nn23)cc1,13.6% [at 57 µM] (inactive),
COc1cccc(-c2n[nH]c3c2C(c2cccc(O)c2)N(C)C3=O)c1 (centres undefined),10.2% (inactive),
O=C(NCc1ccccc1)c1cccc(NC(=O)N2CCSc3ncccc32)c1,45.2% (inactive),
Cc1ccc(-c2nnc3ccc(SCC(N)=O)nn23)cc1,32% (inactive),
COc1ccc(C2/C=C\CN(Cc3ccco3)C(C)C(=O)N2Cc2ccc(F)cc2)cc1 (centres undefined),12.8% (inactive),
CCCN(C(=O)Cn1ncc2c([nH]c3ccc(C)cc32)c1=O)c1ccccc1C,5.82% (inactive),
CCN(CC)CCNC(=O)Cn1ncc2c3ccccc3n(Cc3ccccc3C)c2c1=O,27.7% (inactive),
Cc1ccccc1C(=O)Nc1ccc(N2CCCCCC2)cc1,,35.5 µM (active)
O=C(CC1SC(N2CCOCC2)=NC1=O)Nc1ccccc1F (centres undefined),59.6% (inactive),
O=C(O)C1CCN(c2ccc([N+](=O)[O-])cc2[N+](=O)[O-])CC1,-25.7% (inactive),
N#C/C(=C\C1=C(N2CCOCC2)C(=C\c2ccccc2)/CC1)C(=O)Nc1ccccc1F,,7.08 µM (active)
COc1cc2c3c(c1)/C(=C1/SC(=S)NC1=O)C(=O)N3C(C)(C)C=C2C,,10 µM (active)
COc1ccc(NC(=O)CN(C)C(=O)c2ccc(NC3CC3)c([N+](=O)[O-])c2)cc1,-5.96% (inactive),
Cc1cc(C)cc(NC(=O)Cc2csc(C)n2)c1,23.5% (inactive),
CC(=O)Nc1ccc(S(=O)(=O)N2N=NC3C2C2CC4C3(CN(C(=O)OC(C)(C)C)S4(=O)=O)O2)cc1 (centres undefined),33.6% (inactive),

SMILES,"activity change, negative = inhibition",Potency
CC(=O)N1CC[n+]2c(-c3ccc([N+](=O)[O-])cc3)csc21,,10 µM (active)
CC(C)OP(=O)(OC(C)C)C(Nc1ccccc1)c1cccc([N+](=O)[O-])c1 (centres undefined),15% (inactive),
COc1cc(OC)c2c(c1C(CCN1CCCCC1)c1ccc(N(C)C)cc1)OC(=O)CC2c1ccc(N(C)C)cc1 (centres undefined),-26% (inactive),
Cc1cc(C)cc(OC(C)C(=O)Nc2nc3c(s2)CCCC3)c1 (centres undefined),-9.84% (inactive),
CN(C)C(=O)CSc1n[nH]c(-c2ccco2)n1,2.01% (inactive),
Cc1ccc(CCNC(=O)c2nnc(Cc3cccc(F)c3)o2)cc1,-11.4% (inactive),
CCc1nc2nc(C)cc(Nc3ccc(F)c(Cl)c3)n2n1,26.4% (inactive),
COc1cccc(CNC(=O)CSc2c3c(nc4cc(Cl)ccc24)CCCC3)c1,47.5% (inactive),
CCOc1ccc(NC(=O)c2ncoc2-c2ccco2)cc1,-8% (inactive),
Oc1c(Br)cc(/C=N/NC(=S)NCC2CCCO2)cc1Br (centres undefined),19% (inactive),
CC1CCN(C(=S)c2ccc(-c3ccc(Cl)cc3Cl)o2)CC1,,22.4 µM (active)
OCC(CO)(CO)NCc1ccc(-c2ccccc2)cc1,16.6% (inactive),
COc1ccc(C(=O)Nc2ccc(-n3nncc3-c3ccccc3)cc2)cc1OC,-12.4% (inactive),
O=C(CN1CCN(c2ncc(C(F)(F)F)cc2Cl)CC1)Nc1ccc2c(c1)OCO2,11.5% (inactive),
CCOc1cccc2c1N[C@@H](c1ccc(C(=O)O)cc1)[C@H]1CC=C[C@@H]21,,35.5 µM (active)
Cc1ccc(C)c(Nc2nnc(-c3ccc(C)c(S(=O)(=O)N4CCCCC4)c3)c3ccccc23)c1,26.8% (inactive),
CCCC1CCC(=NNC(=S)NCCc2ccccc2)CC1 (centres undefined),,44.7 µM (active)
COc1cccc(C(=O)CC(=O)C(=O)Nc2ccc([N+](=O)[O-])cc2C)c1,22.1% (inactive),
CCCOC(=O)c1c(NC(=O)c2cc3nc(-c4ccc(OC)cc4)cc(C(F)(F)F)n3n2)sc2c1CCCC2,5.34% (inactive),
O=C(NCCc1ccccc1)c1cnc2sc(N3CCCC3)nn2c1=O,-3.36% (inactive),
COc1ccc(S(=O)(=O)c2c(Nc3cccc(Cl)c3)sc(C(=O)c3ccccc3)c2N)cc1,11.4% (inactive),
Cc1ccc(C(=O)COC(=O)CCCC(=O)NC2CCCCC2)cc1[N+](=O)[O-],19.2% (inactive),
CCc1cccc(C)c1Nc1c(-c2ccc(N(C)C)cc2)nc2ncccn12,,17.8 µM (active)
O=C(Nc1ccc(Br)cc1)c1ccc(Br)c(S(=O)(=O)NCc2ccccc2)c1,-11% (inactive),
COc1ccc(OC)c(NC(=O)CSC2=Nc3ccccc3C3=NC(CC(=O)NCc4ccc(F)cc4)C(=O)N23)c1 (centres undefined),-3.25% (inactive),

SMILES,"activity change, negative = inhibition",Potency
CCc1ccc(NC(=O)C(C)OC(=O)/C=C/c2cccc([N+](=O)[O-])c2)cc1 (centres undefined),12.7% (inactive),
COC(=O)c1scc(-c2ccc(C)cc2)c1S(=O)(=O)Nc1cc(Cl)c(OC)cc1OC,15.8% (inactive),
CCc1c(C)sc(NC(=O)C2c3ccccc3Oc3ccccc32)c1C(=O)OC(C)C,22.5% (inactive),
CCc1ccccc1N1C(=O)CN(S(=O)(=O)CC)CC1(C)C(=O)NC1CCCCC1 (centres undefined),39.3% (inactive),
CCN1CCN(c2ccc([N+](=O)[O-])cc2C(=O)c2ccc(Cl)cc2)CC1,-17.5% (inactive),
Fc1ccc(C(Nc2ccc(Cl)c(C(F)(F)F)c2)c2nnc(-c3ccccc3)o2)cc1 (centres undefined),34% (inactive),
CCOc1ccc(N2CC(C)Cn3c2nc2c3c(=O)n(Cc3c(F)cccc3Cl)c(=O)n2C)cc1 (centres undefined),46.2% (inactive),
COc1ccc(C(=O)Nc2c(Cl)cc(Cl)cc2C(=O)N2CCC(C)CC2)cc1,6.49% (inactive),
COC(=O)c1ccc(NC(=O)CCc2c(C)nn(-c3ccc(N4CCCC4)nn3)c2C)cc1,39.1% (inactive),
CCOc1ccc(S(=O)(=O)c2cn(Cc3ccc(OC)cc3)c3ccc(F)cc3c2=O)cc1,43.2% (inactive),
CCn1c2ccccc2c2nnc(N3CCN(c4cc(C)ccc4C)CC3)nc21,20.6% (inactive),
C=CCn1c(CCc2ccc(OC(C)C)cc2)n[nH]c1=S,9.44% (inactive),
Cc1ccc(C(=O)Nc2nc(-c3ccccc3)ns2)cc1,51.4% (inactive),
CCC(=O)N1CCc2cc(S(=O)(=O)NC(C(=O)Nc3ccc(C(C)=O)cc3)C(C)C)ccc21 (centres undefined),22.5% (inactive),
COc1ccc(S(=O)(=O)Nc2cccc3cccnc23)c(N)c1,13% (inactive),
COc1ccc(Cl)cc1S(=O)(=O)N1CCC(c2ccncc2)CC1,54.6% (inactive),
CCCNC(=O)C1CCC(Cn2c(=O)c3sccc3n(Cc3ccccc3F)c2=O)CC1 (centres undefined),63.9% (inactive),
COc1ccc(OCc2n[nH]c(=S)n2N)cc1,,10 µM (active)
CC(C)OC(=O)c1cc(NC(=O)C2C3CCC(O3)C2C(=O)O)cc(C(=O)OC(C)C)c1 (centres undefined),38.1% (inactive),
O=C(CN1CCCCCC1)Nc1ccc(Br)cc1Br,121% (inactive),
Oc1cc2c(cc1O)CN(C(=S)NCCc1ccc(Cl)cc1)CCC2,,50.1 µM (active)
O=C(Nc1cc2c3c(c1)C1CCCC1CN3CC1CCCC21)c1ccc([N+](=O)[O-])cc1 (centres undefined),,11.2 µM (active)
Cc1ccc(Cl)cc1NC(=O)/C(C#N)=C\c1cn(Cc2ccc(F)cc2)c2ccccc12,6.98% (inactive),
O=C(COc1ccccc1)Nc1ccc(N2CCN(C(=O)c3cccs3)CC2)cc1,-10.2% (inactive),
